Screening results from PubChem.
CYP2C9 activ = increases human cytochrome P450 2C9 activity; P11712; recombinant CYP2C9, luciferin-H conversion, luminescence; active compounds read high; factor 1 = untreated enzyme, 0 = blocked; activation factor at 5 µM; 1.4% of 96,000 active; AID 1024;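 active = activation factor of 2 or more for CYP2C9 at a 5 µM dose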;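 also: 0 = sulfaphenazole-blocked wells and 1 = vehicle-only wells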
Target sequence (P11712 whole entry, looked up): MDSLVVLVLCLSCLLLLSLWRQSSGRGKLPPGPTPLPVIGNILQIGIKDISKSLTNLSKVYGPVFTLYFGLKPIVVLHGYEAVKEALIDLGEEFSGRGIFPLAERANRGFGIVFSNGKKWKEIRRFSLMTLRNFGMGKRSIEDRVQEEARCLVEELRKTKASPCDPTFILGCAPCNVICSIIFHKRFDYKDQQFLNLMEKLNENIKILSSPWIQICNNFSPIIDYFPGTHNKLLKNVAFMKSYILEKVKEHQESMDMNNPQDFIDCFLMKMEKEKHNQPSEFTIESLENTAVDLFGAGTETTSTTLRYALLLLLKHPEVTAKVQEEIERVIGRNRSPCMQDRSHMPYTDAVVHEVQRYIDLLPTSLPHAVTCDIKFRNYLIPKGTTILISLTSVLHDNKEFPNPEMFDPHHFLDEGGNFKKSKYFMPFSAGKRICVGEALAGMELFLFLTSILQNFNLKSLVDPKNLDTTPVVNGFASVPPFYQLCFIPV
CYP2C19 activ = activators of human cytochrome P450 2C19. P33261. recombinant CYP2C19, luciferin-H EGE luminescence; active compounds read high; 0 = fully inhibited enzyme, 1 = untreated enzyme. activation factor at 5 µM. 96,000 tested, under 10 active. AID 1025;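 active = activation factor of at least 2 at 5 µM in the primary screen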;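 also: 0 = wells with 2.5 mM tranylcypromine and 1 = vehicle-only wells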
CYP2C9 inh = blocks human cytochrome P450 2C9 | P11712 | AID 777 | 20% of 96,000 active | CYP2C9 Supersomes, luciferin-H conversion, luminescence | inhibition, % at 5 µM;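 active = blocking of liver enzyme CYP2C9 beyond about 50% at 5 µM, limit read from the data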
CYP2C19 inh = blocks human cytochrome P450 2C19; P33261; CYP2C19 Supersomes, luciferin-H EGE luminescence, 30 min; inhibition, % at 5 µM; 21% of 96,000 active;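 active = CYP2C19 inhibition above a set limit at 5 µM in the primary screen, cut at about 50% in these data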;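 also: plate controls were negative control wells for no effect and 2.5 mM tranylcypromine positive control for full effect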
sEH inh = soluble epoxide hydrolase (human) inhibition. P34913. recombinant human sEH enzymatic activity assay. AID 707. inhibition, % at 2 µM. 0.34% of 91,000 active; in the data active = inhibition above about 80%
sEH act = activators of human soluble epoxide hydrolase | P34913 | purified human sEH enzymatic activity, activator screen | activation, % at 2 µM | 0.04% of 91,000 active | AID 717; in the data active = activation above about 37%
Active calls of the source: *; . = no result shown. In the library only some 27% were active in any assay of this set; here they are far more common.

SMILES	CYP2C9 activ	CYP2C19 activ	CYP2C9 inh	CYP2C19 inh	sEH inh	sEH act
O=C(CN1C(=O)c2ccccc2S1(=O)=O)NCCC1=CCCCC1	.	.	.	.	16	-18
CC(=O)Oc1cc2c(cc1Cl)C1(CC(c3ccccc3Cl)O2)CC(C)(C)NC(=S)N1 (centres undefined)	0.7	0.8	32	17	-1	3
CCCCNC(=S)NNC(=O)c1nn(C)cc1Cl	.	.	.	.	8	-5
CC(C)(C)c1cn(-c2ccc(Cl)cc2)c(=S)[nH]1	0.7	0.3	27	73*	7	-8
Cc1cc(C)n(-c2nc(-c3ccccc3)cs2)n1	0.9	0.9	7	5	2	-2
CN(C)c1ccc(N/C=C/C(=O)c2ccccc2)cc1	0.3	0	73*	99*	4	-5
COc1ccc(CNc2nc3nc(-c4ccccc4)cc(=O)n3[nH]2)cc1OC	1	1.1	-2	-10	4	0
COCc1nc2ccccc2n1CCCOc1ccccc1	0.2	0	78*	97*	-11	9
COc1cccc(N2CCN(CC(=O)Nc3nnc(-c4ccccc4)s3)CC2)c1	0.2	0.5	78*	50*	-10	9
CCOc1cc(NC(=S)NCC2CCCO2)c(OCC)cc1NC(=O)c1cccc(C)c1 (centres undefined)	0.9	.	15	.	10	-10
Cc1ccc(C(=O)N/C(=C\c2cccs2)C(=O)NCCCn2ccnc2)cc1C	0.5	0.5	54*	48	-12	15
CC(C)N(C(=O)CSc1nnc(CNc2ccc(F)cc2)o1)C(C)C	.	.	.	.	15	-11
O=C(O)CN1C(=O)COc2cc(S(=O)(=O)N3CCCC3)ccc21	0.9	1	11	-2	10	-8
NC(=O)c1sc2nc3c(c(-c4ccc(Cl)cc4)c2c1N)CCCC3	0.8	1	17	-3	-9	12
Cc1ccccc1NC(=O)c1ccc(-n2cncn2)nc1	0.2	0	85*	99*	6	-4
C=CCn1c(SCc2ccc(F)cc2)nc2c1c(=O)[nH]c(=O)n2C	0.5	0.4	46	58*	3	-1
CN(C)C(=O)COC(=O)[C@H](Cc1ccccc1)NC(=O)c1ccco1	0.8	0.9	16	8	3	-1
CNC(=O)c1cc2cc(Cl)cc(OC)c2oc1=O	.	.	.	.	10	-8
COC(=O)CSc1nnc(C2COc3ccccc3O2)n1-c1ccccc1 (centres undefined)	0.8	0.4	16	58*	-6	6
Cc1cc(C(=O)OCC(=O)c2ccc3c(c2)OCCO3)c(C)o1	0.6	0.1	40	86*	9	-10
CC(C)Oc1ccccc1C1Nc2ccccc2C(=O)N1c1ccc2c(c1)OCCO2 (centres undefined)	0	0.1	96*	95*	-9	8
CC1CCN(CCCn2c(=S)[nH]c3ccc(N4CCOCC4)cc3c2=O)CC1	0.9	1.1	14	-14	6	-6
COc1ccc(N(CC(=O)NCc2ccco2)S(C)(=O)=O)cc1OC	0.5	0.2	50	83*	4	-6
CCOC(=O)c1ccoc1CSCc1ccc(C(=O)OC)o1	0.3	0.7	72*	30	-4	2
N#Cc1c(N)oc(-c2ccccc2)c1-c1ccccc1	0.4	0.3	56*	75*	.	.
SMILES	CYP2C9 activ	CYP2C19 activ	CYP2C9 inh	CYP2C19 inh	sEH inh	sEH act
O=C(CCCC(=O)OCC(F)(F)C(F)F)Nc1ccc(NC(=O)CCCC(=O)OCC(F)(F)C(F)F)cc1	0.8	0.9	18	6	4	-5
CNC(=O)c1cc2cccc(OC)c2oc1=O	.	.	.	.	4	-2
O=C1CN(c2ccc(Cl)cc2)C(=O)CN1NC(=S)Nc1ccc(Cl)cc1	1.1	1.1	-6	-13	0	3
O=C(COc1ncnc2ccccc12)NCCC1=CCCCC1	0.7	0.5	27	54*	.	.
O=C(CN1C(=O)COc2ccccc21)c1ccc(Cl)cc1	0.1	0	86*	98*	.	.
CCCN(CCC)C(=O)Cn1c(=O)n(CCC(=O)NCCc2ccccc2)c(=O)c2ccccc21	0.3	0.8	72*	17	11	-14
CCN1CCN(c2nc(-c3ccncc3)nc3ccccc23)CC1	0.7	0.5	30	51*	10	-7
Cc1ccc(SCC(=O)NC(=O)NCc2ccco2)cc1C	0.5	0.7	46	28	-5	8
O=C(CSc1nnnn1-c1cccc2ccccc12)N1CCOCC1	2.9*	0.9	-195	13	-10	14
CCOC(=O)c1ccc(CSc2nncn2N)o1	1	1.1	0	-5	14	-12
Cn1c(SCC(=O)N2CCN(S(=O)(=O)c3ccc(Cl)cc3)CC2)nc2ccccc21	2*	0.4	-103	58*	-6	6
Cn1c2c(c(=O)n(C)c1=O)C(NS(=O)(=O)c1ccc(Cl)cc1)(C(F)(F)F)C(=O)N2 (centres undefined)	0.8	1	20	-2	6	-6
O=c1n(S(=O)(=O)c2cccc3cccnc23)c2ccccc2n1S(=O)(=O)c1cccc2cccnc12	0.5	0.8	48	17	-2	4
O[C@@H]1C2CCCC1[C@]1(O)CCCCC1C2 (some centres undefined)	0.4	0.9	62*	11	-20	17
COC(=O)CSc1nc2ccccc2nc1SCC(=O)OC	0.8	0.5	25	54*	3	-1
Cc1ccc(C(=O)CNc2nc3c(c(=O)[nH]c(=O)n3C)n2Cc2ccccc2)cc1	0.2	0.1	79*	88*	7	-7
Cc1ccc2nc3c(cc2c1)CN(Cc1ccco1)C(=NCC1CCCO1)S3 (centres undefined)	0.2	0.5	79*	52*	4	-8
CC(C)Cn1c(SCC(=O)N2CCN(S(=O)(=O)c3ccccc3)CC2)nc2ccccc21	0.2	0.2	78*	80*	-2	2
CCOc1ccc(N2C(=O)CC(N3CCN(c4ccc(C(=O)c5ccncc5)cc4)CC3)C2=O)cc1 (centres undefined)	.	.	.	.	5	-4
CCOC(=O)c1sc(NC(=O)CN(CC)CC)c(C(=O)OCC)c1C	0.2	0.8	76*	20	-15	10
CCOC(=O)c1ccc(NC(=O)Nc2ccc(F)cc2)cc1	0.3	0.8	66*	22	39	-39
CCCCc1nc(N2CCOCC2)c(C#N)c2c1CCCC2	0.5	0.7	49	30	7	-7
CCc1ccccc1NC(=O)c1nnn(CC(=O)Nc2ccccc2C)c1N	1.3	0.9	-30	13	9	-12
COc1ccc(C(=O)/C=C/c2ccc(OC)c(COc3ccc(F)cc3)c2)cc1	0.5	0.7	52*	30	-2	0
Clc1ccc(OCCCn2cncn2)cc1Cl	0.1	0	92*	99*	-16	11
O=C(c1cc2sccc2n1Cc1ccccc1)N1CCCc2ccccc21	0.1	0.1	95*	88*	-10	13
S=C(NCc1ccco1)N1CCN(Cc2ccc(Cl)cc2Cl)CC1	0.6	0.8	42	23	8	-6
CC(=O)c1cc2c(cc1NC(=O)CN1CCN(c3ccc(F)cc3)CC1)OCO2	0.6	1	40	0	3	0
